Results published in the supplement of paper PMC10849652.
Targets with a hit are over-represented here; the source holds about 7,900 in all. About 0.6% of all pairs of compound and target were hits. A number with no mark means an inactive call.

Experiments:
Assay in all cases: log2 fold change, soluble protein after heating vs DMSO (PISA); higher = thermal stabilisation; K562 cells, 10 uM, 30 min; active = over 0.2 and 3.5 SD of the protein, either way, in both replicates (recomputed)
[1] = compound: C1=CC=C(C=C1)[C@H](COC2=CC3=C(C=C2)NC(=O)N3)NC(=O)C4=CC=CN(C4=O)CC5=CC(=C(C=C5)F)F
In short: (§1)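 K562 cells at 2×10^6 cells/mL were treated with 10 μM compound for 30 min. Aliquots were heated for 3 min across 48°C-58°C, pooled, and extracted in PBS with 0.5% NP-40 at 4°C; soluble protein was the supernatant after 21,000xg for 90 min. Soluble protein was quantified by TMTpro 16plex LC-MS/MS with channel sums equalised, and reported as log2 fold change in thermal stability against DMSO controls, with values from duplicates.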

[2] = compound: CC1=C(SC2=C1C(=N[C@H](C3=NN=C(N32)C)CC(=O)N)C4=CC=C(C=C4)Cl)C
In short: as §1

[3] = compound: CC1=C2C(=CC=C1)N=C(N(C2=O)C3=CC=CC=C3C)CN4C=NC5=C(N=CN=C54)N
In short: as §1

[4] = compound: Cc1sc2c(c1C)C(c1ccc(Cl)cc1)=N[C@@H](CC(=O)OC(C)(C)C)c1nnc(C)n1-2
In short: as §1

[5] = compound: c1ccc([C@@H]2C[C@H]2NC2CCNCC2)cc1
In short: as §1

UniProt P78356, sequence (P78356 whole entry, looked up): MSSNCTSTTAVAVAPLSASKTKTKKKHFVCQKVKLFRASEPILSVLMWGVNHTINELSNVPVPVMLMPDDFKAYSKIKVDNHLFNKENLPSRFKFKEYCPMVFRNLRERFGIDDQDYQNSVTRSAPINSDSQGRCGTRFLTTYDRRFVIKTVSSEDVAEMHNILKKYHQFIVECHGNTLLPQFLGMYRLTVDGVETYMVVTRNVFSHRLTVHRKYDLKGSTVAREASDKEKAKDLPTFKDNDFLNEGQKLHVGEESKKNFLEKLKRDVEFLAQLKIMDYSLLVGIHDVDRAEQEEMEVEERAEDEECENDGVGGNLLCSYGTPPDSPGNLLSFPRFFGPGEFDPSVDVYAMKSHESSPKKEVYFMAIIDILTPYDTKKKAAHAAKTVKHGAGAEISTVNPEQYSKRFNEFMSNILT
UniProt P54619, sequence (P54619 whole entry, looked up): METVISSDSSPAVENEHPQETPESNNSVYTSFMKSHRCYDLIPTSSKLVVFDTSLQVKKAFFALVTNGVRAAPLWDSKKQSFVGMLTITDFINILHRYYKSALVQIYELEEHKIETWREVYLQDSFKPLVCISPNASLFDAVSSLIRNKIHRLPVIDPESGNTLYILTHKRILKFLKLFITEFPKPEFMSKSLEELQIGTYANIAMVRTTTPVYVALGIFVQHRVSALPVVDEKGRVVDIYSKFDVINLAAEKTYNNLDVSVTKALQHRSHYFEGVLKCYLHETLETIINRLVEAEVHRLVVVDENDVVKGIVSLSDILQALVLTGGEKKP
UniProt Q8NCC3, sequence (Q8NCC3 whole entry, looked up): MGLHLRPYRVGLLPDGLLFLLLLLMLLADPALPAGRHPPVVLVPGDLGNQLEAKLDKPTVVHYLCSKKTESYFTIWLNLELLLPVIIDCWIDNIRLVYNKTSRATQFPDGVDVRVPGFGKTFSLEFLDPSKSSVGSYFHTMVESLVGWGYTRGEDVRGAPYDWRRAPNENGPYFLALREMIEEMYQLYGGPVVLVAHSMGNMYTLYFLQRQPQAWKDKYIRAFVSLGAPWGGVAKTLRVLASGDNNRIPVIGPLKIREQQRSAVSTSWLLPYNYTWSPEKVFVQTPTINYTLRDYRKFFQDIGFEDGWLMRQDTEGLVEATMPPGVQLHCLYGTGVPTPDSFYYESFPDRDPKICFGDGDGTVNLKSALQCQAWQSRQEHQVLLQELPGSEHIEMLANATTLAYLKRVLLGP
UniProt P49585, sequence (P49585 whole entry, looked up): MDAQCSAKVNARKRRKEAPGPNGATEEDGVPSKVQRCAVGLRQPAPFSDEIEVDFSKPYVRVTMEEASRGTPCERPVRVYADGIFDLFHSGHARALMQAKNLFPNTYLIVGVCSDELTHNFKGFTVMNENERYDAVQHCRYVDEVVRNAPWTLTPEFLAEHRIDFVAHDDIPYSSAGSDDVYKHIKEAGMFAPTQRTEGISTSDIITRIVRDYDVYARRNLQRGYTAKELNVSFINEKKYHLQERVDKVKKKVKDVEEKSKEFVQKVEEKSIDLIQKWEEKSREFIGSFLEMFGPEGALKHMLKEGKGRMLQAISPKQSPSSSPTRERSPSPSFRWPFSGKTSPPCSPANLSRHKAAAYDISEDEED
UniProt Q8N4L2, sequence (Q8N4L2 whole entry, looked up): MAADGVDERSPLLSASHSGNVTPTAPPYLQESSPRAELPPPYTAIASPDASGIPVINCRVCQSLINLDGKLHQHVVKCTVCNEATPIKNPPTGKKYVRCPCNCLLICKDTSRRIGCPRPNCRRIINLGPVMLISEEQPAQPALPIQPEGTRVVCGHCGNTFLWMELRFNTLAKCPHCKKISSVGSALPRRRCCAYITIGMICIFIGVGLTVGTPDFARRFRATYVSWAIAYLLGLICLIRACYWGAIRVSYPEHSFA
UniProt Q13200, sequence (Q13200 whole entry, looked up): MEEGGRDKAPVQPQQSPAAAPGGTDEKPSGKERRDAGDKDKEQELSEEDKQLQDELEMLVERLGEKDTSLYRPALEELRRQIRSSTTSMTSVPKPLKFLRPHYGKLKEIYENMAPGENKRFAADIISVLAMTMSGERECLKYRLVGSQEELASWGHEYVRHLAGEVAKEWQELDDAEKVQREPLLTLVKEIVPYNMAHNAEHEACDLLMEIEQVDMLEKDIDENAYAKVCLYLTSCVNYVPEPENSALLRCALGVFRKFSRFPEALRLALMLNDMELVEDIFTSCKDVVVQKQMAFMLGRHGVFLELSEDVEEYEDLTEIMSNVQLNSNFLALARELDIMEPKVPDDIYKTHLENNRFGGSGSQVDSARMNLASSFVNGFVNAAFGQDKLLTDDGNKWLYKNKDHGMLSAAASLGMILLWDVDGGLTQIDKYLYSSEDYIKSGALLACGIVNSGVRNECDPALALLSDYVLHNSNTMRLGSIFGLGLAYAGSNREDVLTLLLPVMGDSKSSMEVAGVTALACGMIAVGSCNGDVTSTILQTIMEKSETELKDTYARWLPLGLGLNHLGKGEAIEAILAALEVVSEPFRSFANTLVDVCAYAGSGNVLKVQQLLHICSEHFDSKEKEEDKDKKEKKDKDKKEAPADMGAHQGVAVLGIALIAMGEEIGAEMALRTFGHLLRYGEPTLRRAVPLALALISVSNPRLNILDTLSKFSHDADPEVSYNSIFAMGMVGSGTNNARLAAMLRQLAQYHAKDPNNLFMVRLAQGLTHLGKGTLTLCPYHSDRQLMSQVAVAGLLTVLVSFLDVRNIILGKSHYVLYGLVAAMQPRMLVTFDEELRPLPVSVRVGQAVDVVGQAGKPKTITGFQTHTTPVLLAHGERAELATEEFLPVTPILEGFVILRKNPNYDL
UniProt Q13362, sequence (Q13362 whole entry, looked up): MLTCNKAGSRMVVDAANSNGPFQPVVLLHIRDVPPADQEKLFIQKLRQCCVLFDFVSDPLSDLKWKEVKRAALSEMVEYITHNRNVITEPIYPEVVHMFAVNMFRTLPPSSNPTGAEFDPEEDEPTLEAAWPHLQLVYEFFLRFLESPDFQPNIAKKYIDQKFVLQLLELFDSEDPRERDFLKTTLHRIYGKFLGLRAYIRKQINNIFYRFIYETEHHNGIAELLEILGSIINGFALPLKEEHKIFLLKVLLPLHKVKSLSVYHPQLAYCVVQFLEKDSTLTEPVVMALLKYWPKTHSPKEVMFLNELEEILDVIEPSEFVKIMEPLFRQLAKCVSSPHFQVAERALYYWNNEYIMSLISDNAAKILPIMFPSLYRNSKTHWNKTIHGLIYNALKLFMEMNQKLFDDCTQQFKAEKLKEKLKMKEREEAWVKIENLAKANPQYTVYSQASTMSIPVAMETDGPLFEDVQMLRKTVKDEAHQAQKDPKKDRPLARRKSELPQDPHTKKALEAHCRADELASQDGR
UniProt P42338, sequence (P42338 whole entry, looked up): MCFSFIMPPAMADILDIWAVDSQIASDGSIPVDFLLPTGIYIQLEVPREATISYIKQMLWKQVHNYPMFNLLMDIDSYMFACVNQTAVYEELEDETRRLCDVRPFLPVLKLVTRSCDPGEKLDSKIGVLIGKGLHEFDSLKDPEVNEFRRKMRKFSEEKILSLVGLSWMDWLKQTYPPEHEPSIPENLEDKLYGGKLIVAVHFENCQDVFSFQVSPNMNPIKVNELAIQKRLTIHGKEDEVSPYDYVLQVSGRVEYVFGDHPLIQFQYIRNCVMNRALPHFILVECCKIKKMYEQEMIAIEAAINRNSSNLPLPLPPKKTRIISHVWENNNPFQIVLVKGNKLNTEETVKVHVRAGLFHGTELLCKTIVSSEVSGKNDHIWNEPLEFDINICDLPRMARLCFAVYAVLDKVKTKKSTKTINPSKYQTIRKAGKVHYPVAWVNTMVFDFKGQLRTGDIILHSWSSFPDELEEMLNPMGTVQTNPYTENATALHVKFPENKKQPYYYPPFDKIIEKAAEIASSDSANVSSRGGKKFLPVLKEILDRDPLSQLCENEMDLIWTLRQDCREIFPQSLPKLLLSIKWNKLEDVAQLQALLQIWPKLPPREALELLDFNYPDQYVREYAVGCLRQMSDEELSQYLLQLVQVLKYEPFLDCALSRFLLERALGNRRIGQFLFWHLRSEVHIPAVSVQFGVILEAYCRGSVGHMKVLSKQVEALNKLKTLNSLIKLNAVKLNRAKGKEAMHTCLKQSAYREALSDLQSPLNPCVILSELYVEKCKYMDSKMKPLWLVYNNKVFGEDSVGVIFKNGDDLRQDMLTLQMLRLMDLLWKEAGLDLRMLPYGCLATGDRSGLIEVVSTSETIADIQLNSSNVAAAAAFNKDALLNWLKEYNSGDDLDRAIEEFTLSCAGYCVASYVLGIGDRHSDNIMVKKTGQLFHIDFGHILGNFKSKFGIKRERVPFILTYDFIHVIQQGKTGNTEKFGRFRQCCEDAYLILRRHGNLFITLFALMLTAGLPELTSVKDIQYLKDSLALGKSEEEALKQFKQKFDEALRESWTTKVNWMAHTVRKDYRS
UniProt P62191, sequence (P62191 whole entry, looked up): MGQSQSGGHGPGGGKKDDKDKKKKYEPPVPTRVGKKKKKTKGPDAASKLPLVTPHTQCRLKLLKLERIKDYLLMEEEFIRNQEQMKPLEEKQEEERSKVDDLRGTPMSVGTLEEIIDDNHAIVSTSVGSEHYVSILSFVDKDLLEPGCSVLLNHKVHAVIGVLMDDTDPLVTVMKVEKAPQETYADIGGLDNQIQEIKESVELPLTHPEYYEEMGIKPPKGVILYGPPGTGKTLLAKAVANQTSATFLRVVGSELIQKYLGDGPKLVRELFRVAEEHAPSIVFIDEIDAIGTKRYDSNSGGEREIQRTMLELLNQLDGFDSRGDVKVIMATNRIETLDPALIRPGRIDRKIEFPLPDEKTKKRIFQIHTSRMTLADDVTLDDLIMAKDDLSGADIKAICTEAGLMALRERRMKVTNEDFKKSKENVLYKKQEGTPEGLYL
UniProt P28070, sequence (P28070 whole entry, looked up): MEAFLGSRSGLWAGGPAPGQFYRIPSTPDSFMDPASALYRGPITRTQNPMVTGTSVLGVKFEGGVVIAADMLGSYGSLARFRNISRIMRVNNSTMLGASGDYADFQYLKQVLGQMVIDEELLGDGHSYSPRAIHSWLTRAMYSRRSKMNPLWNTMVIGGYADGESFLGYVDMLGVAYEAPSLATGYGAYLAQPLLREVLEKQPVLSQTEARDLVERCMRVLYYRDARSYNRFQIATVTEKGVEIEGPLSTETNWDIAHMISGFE

Target	log2 fold change [1]	log2 fold change [2]	log2 fold change [3]	log2 fold change [4]	log2 fold change [5]
PML (UniProt P29590)	-0.008	-0.054	0.002	-0.005	0.001
PTP4A2 (UniProt Q12974)	-0.021	0.028	0.056	0.052	-0.029
PSMC1 (UniProt P62191)	0.047	-0.09	-0.002	0	0
PLCL1 (UniProt Q15111)	0.12	0.073	0.165	-0.029	0.052
PRKAG1 isoform 3 (UniProt P54619)	-0.008	0.067	0.019	-0.011	-0.017
PLA2G15 (UniProt Q8NCC3)	0.02	-0.01	-0.034	-0.001	0
PCBP1 (UniProt Q15365)	-0.045	0.047	0.048	-0.03	0
PCBP2 (UniProt F8VRH0)	-0.033	-0.18	-0.013	0.085	0.026
PPID (UniProt Q08752)	-0.079	0.031	0.036	-0.035	-0.031
PPP1CA (UniProt P62136)	0.003	0.022	0.025	0.016	0.015
PCYT1A (UniProt P49585)	-0.035	0.005	0.056	-0.012	0.019
POP1 (UniProt Q99575)	0.003	-0.028	0.029	0.017	-0.01
PIK3CB (UniProt P42338)	-0.068	0.014	0.213 (active)	-0.01	0.005
POM121 (UniProt Q96HA1)	0.023	-0.033	0.026	0.054	-0.002
POLR2A (UniProt P24928)	-0.014	0.158	0.031	0.17	-0.059
PC (UniProt P11498)	-0.012	0.031	0.111	0.025	-0.021
PRKAB1 (UniProt Q9Y478)	0.011	0.037	-0.024	-0.093	-0.037
PPP2R5C isoform 4 (UniProt Q13362)	-0.03	-0.003	0.117	-0.019	0.012
PIP4P2 (UniProt Q8N4L2)	0.045	0.048	-0.066	-0.017	-0.018
PSMD9 (UniProt O00233)	0.014	0.017	-0.004	0.007	0.016
PSMD2 (UniProt Q13200)	0.026	-0.097	-0.059	0.008	0.016
PEX7 (UniProt O00628)	-0.371 (active)	0.035	0.136	0.021	-0.03
PIP4K2B (UniProt P78356)	-0.102	0.018	-0.034	-0.038	-0.026
PSMB4 (UniProt P28070)	0.024	-0.037	-0.038	-0.009	0.03
PRCP (UniProt P42785)	0.023	-0.036	-0.061	0.018	0.062
